Compound activity from PubChem BioAssay.
In the library only some 31% were active in any assay of this set; here they are far more common.
PLAP activator: PLAP enzyme activators, biochemical, luminescence, HTS | 96,000 compounds, 1.2% hits | Alkaline phosphatase, placental type (Homo sapiens), P05187 | activation fold at 20 µM | purified PLAP enzyme, luminescent substrate read-out; hits give high values; in the data active means activation fold above about 2
CYP2C19 inh: blockers of cytochrome P450 2C19 activity – biochemical, luminescence, ADME assay, primary screen; AID 778, 2007; inhibition, % at 5 µM; P33261; 96,000 compounds, 21% hits; CYP2C19 Supersomes, luciferin-H EGE luminescence, 30 min;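 active means CYP2C19 inhibition above a set limit at 5 µM in the primary screen, cut at about 50% in these data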
CYP2C19 act: human CYP2C19 activators, primary screen, biochemical, luminescence. recombinant CYP2C19, luciferin-H EGE luminescence; hits give high values; 0 = fully inhibited enzyme, 1 = untreated enzyme. 96,000 tested, under 10 active. Cytochrome P450 2C19 (Homo sapiens), P33261. activation factor at 5 µM;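 active means activation factor of at least 2 at 5 µM in the primary screen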
CYP2C9 act: human CYP2C9 activators, primary screen, biochemical, luminescence | Cytochrome P450 2C9 (Homo sapiens), P11712 | recombinant CYP2C9, luciferin-H conversion; hits give high values; factor 1 = untreated enzyme, 0 = blocked | activation factor at 5 µM | 96,000 compounds, 1.4% hits;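 active means activation factor of 2 or more for CYP2C9 at a 5 µM dose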
Target sequence (P11712 whole entry, looked up): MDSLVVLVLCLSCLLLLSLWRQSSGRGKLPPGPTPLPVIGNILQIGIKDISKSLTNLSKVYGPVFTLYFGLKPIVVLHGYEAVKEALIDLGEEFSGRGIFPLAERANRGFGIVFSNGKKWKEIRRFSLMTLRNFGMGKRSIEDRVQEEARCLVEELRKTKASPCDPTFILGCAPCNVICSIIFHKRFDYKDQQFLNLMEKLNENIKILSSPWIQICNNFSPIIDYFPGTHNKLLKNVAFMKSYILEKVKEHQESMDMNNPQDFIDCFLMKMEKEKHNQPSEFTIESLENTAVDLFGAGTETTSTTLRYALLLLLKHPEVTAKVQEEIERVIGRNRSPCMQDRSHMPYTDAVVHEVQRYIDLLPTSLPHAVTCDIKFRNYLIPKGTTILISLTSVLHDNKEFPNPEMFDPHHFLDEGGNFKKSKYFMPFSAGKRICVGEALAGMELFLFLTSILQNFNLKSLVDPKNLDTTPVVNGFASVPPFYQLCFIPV
CYP2C9 inh: blockers of cytochrome P450 2C9 activity – biochemical, luminescence, ADME assay, primary screen | 96,000 compounds, 20% hits | P11712 | AID 777, 2007 | CYP2C9 Supersomes, luciferin-H conversion | inhibition, % at 5 µM;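 active means blocking of liver enzyme CYP2C9 beyond about 50% at 5 µM, limit read from the data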
Each line names hits and unclear results; the compound was inactive in the other large screens.

CCOC(=O)c1c(CN2CCC(C)CC2)oc2ccc(OC)cc12	CYP2C19 inh 52.5
COCCN1Cc2cccc(C(=O)N3CCN(c4ccccc4)CC3)c2C1=O	none
Nc1c(C(=O)NCc2ccccc2)sc2nc(N3CCOCC3)c3c(c12)CCCC3	CYP2C9 inh 86.3
Cn1c(=O)c2c(n(Cc3ccccc3)c1=O)NC(=O)C2CC(=O)NCc1cccc(Cl)c1 (centres undefined)	none
O=C(CC1C(=O)NCCN1C(=S)Nc1ccccc1)Nc1ccc2c(c1)OCCO2 (centres undefined)	CYP2C9 inh 59
CC(=O)Nc1cc(S(=O)(=O)C(F)(F)F)ccc1Cl	none
CCC(C)(C)NC(=O)C(c1ccc(C)cc1)N(CC1CCCO1)C(=O)CNC(=O)c1cccs1 (centres undefined)	none
COc1ccccc1NC(=O)C1CCN(c2ncccn2)CC1	none
COc1ccc(/C=N/NC(=O)C(=O)NCc2cccnc2)cc1OC	none
CCOC(=O)c1sc(NC(=O)C(CC)Sc2nnc3c4ccccc4n(C(C)C)c3n2)nc1C (centres undefined)	CYP2C9 inh 66
Cn1c(C(=O)N2CCN(Cc3ccc4c(c3)OCO4)CC2)cc2sccc21	CYP2C19 inh 70.0
O=C(CSc1nnc(COc2ccccc2)n1-c1ccccc1)c1cccs1	CYP2C19 inh 97.5, CYP2C9 inh 96.8
Cc1ccc(C2C3=C(CC(C)(C)CC3=O)Nc3n[nH]c(C)c32)cc1 (centres undefined)	PLAP activator 2
CCOC(=O)C(=O)Nc1ccccc1C(=O)NC(C)C	none
O=C(NCc1cccnc1)C1CCCN(S(=O)(=O)c2ccccc2)C1 (centres undefined)	CYP2C19 inh 87.2, CYP2C9 inh 82.7
CC(C)C(NC(=O)CSc1ccc(Cl)cc1)C(C)C	CYP2C19 inh 100.0, CYP2C9 inh 65.9
CN(C)CCCn1c(NCc2ccc3c(c2)OCO3)nc2ccccc21	none
Clc1ccc(CSc2nnc(-c3c[nH]c4ccccc34)o2)cc1	none
CCOC(=O)c1ccc(NS(=O)(=O)c2ccc3c(c2)CCCN3C(C)=O)cc1	CYP2C9 inh 72.5
CNC(=O)COC(=O)c1cc(NC(=O)c2ccco2)c(OC)c(OC)c1	CYP2C9 inh 54.0
COc1ccc2oc(C(F)(F)C(F)F)cc(=O)c2c1	CYP2C19 inh 54.3
Cc1ccc(-n2c(-c3ccccc3)cc(=O)nc2C)cc1	none (no result: CYP2C19 inh, CYP2C19 act)
CCOc1ccc(CCNC(=O)c2cc3sc(Cl)cc3n2C)cc1OCC	none
CC1CN(c2ccc(Oc3ccccc3)cc2)c2nc3c(c(=O)[nH]c(=O)n3C)n2C1 (centres undefined)	none
CC(=O)Nc1ccccc1-c1nc2ccc(C(=O)N3CCN(c4cc(C)ccc4C)CC3)cc2[nH]c1=O	CYP2C19 inh 70, CYP2C9 inh 99
O=C(NC1CCN(Cc2ccccc2)CC1)C1CCN(S(=O)(=O)c2cccc3cccnc23)CC1	CYP2C9 act 2.9
CCOC(=O)N1CCN(C(=O)Nc2ccc(Cl)cc2Cl)CC1	none
O=S(=O)(c1ccccc1)N(CC(O)Cn1c2ccccc2c2ccccc21)c1ccccc1 (centres undefined)	CYP2C9 inh 79
COC(=O)c1ccc(C)c(NC(=O)CN(c2cc(OC)ccc2OC)S(C)(=O)=O)c1	CYP2C19 inh 56
CC1(C)NC(=O)N(c2ccccc2Cl)C1(C)NO (centres undefined)	none
O=C(c1cc2n(n1)C(C(F)(F)F)CC(c1ccc(F)cc1)N2)N1CCCC1 (centres undefined)	none
N#Cc1c(NCCCO)nc(NCc2ccccc2)c2c1CCN(Cc1ccccc1)C2	CYP2C9 inh 99.9
O=C(COc1ncnc2ccc(Br)cc12)N1CCOCC1	none
Cc1nn(-c2ccccc2)c2sc(C(=O)NC3CC3)cc12	CYP2C9 inh 51
CC(=O)Nc1ccc(Oc2nc(C)cc(C)n2)cc1	none
Cc1cc(Cl)c(OCCCNCc2ccccc2)c(Br)c1	CYP2C19 inh 56.6
CCCc1nnc(NC(=O)CSc2ncn[nH]2)s1	PLAP activator 2.7
COCCOC(=O)C1=C(C)NC2=C(C(=O)CC(C)(C)C2)C1c1cc2c(cc1Br)OCO2 (centres undefined)	CYP2C19 inh 94.2, CYP2C9 inh 81.1
C=CCN1C(=O)C2C(C(=O)NC)C3(C)C=CC2(O3)C1C(=O)NCc1ccc(OC)cc1 (centres undefined)	none
CCOC(=O)c1[nH]c(C)c(C(=O)Nc2ccc(C)cc2C)c1C	none
Cc1ccc(-c2c(C)n([O-])c3c([n+]2=O)CCCCC3)o1	none
COc1cc(NC2c3ccccc3C(=O)N2c2ccc(C)cn2)cc(OC)c1OC (centres undefined)	none
COc1ccc(-c2onc3ccc(Cl)cc23)cc1	none
CCOc1cc(/C=C(\C#N)c2[nH]nc(N)c2C#N)ccc1O	CYP2C19 inh 60.1
Cc1nn(-c2ccc(Cl)cc2)c2sc(C(=O)N3CCN(C(=O)c4ccco4)CC3)cc12	none
O=C(c1ccc(Cn2cc(Br)cn2)o1)n1cccn1	CYP2C19 inh 55
CC(C)Sc1nnc(Nc2ccccc2)s1	CYP2C19 inh 69, CYP2C9 inh 59
Cc1cccc(OCC(=O)Nc2ccc3c(c2)OCCO3)c1	CYP2C19 inh 70, CYP2C9 inh 58
CC(C)=CC(=O)Nc1nnc(C(C)C)s1	none
CCSc1nc(-c2ccc(OC)cc2)ccc1C#N	CYP2C19 inh 63, CYP2C9 inh 90
COc1cc(NC(=O)C2CCC(CNc3c(N4CCCCC4)c(=O)c3=O)CC2)cc(OC)c1 (centres undefined)	CYP2C19 inh 57.6, CYP2C9 inh 62.0
CC1=C(C(=O)OC(C)C)C(C)NC(=O)N1 (centres undefined)	none
Cn1c(=O)c(-c2cc(Br)ccc2N)nc2ccccc21	CYP2C19 inh 93, CYP2C9 inh 52
COc1ccc(-c2nc(CNS(=O)(=O)c3ccc(OC)c(OC)c3)cs2)cc1	CYP2C19 inh 82, CYP2C9 inh 55
COc1ccc2ccccc2c1C1CC(=O)N2CN(C)CSC2=C1C#N (centres undefined)	none
CC(=O)Nc1cc(C(=O)N2CCCC2)ccc1Sc1ccc(C)cc1	CYP2C19 inh 65
O=C(/C=C/c1ccc2c(c1)OCO2)Nc1nc(-c2ccccc2)cs1	CYP2C19 inh 59, CYP2C9 inh 74
O=C1CCCc2c1cc(C(=O)Nc1ccc(Cl)cn1)c(=O)n2-c1ccccc1	CYP2C9 inh 78
O=C(CCSc1nc(-c2ccco2)cc(C(F)(F)F)n1)Nc1ccc2c(c1)OCO2	CYP2C19 inh 64.0, CYP2C9 inh 59.5
Clc1ccc(OCc2nc(-c3ccccn3)n[nH]2)cc1	PLAP activator 2.3, CYP2C19 inh 65, CYP2C9 inh 51
